Compounds with a hit are over-represented: about 1.2% of the library has one in this group of screens.
PrPC surface inh: inhibitors of human cell surface prion protein PrPC; P04156; TR-FRET read-out; inhibition, % at 13.8 µM; 0.43% of 370,000 active; AID 720596; in the data active = inhibition above about 24%; also: 0% = median of the test wells and 100% = reference compound wells
FadD28 binding: inhibitors of Mycobacterium tuberculosis FadD28 bisubstrate binding; 0.22% of 360,000 active; FadD28 bisubstrate probe binding, fluorescence polarization; inhibition, % at 12.5 µM; in the data active = inhibition above about 8.5%, passing the limit was not always enough; inconclusive = no clear call, values can overlap the other calls
SSB-PriA inh: inhibitors of Klebsiella pneumoniae PriA binding to SSB C-terminal tail; AID 1272365; inhibition, % at 33 µM; AlphaScreen SSBct-PriA binding, biotinylated peptide; 0.6% of 430,000 active; in the data active = inhibition mostly above about 37%, no sharp cut-off; inactive = mostly below about 20%;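 also: plate controls were negative control peptide for no effect and reference peptide for full effect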
Mtb UGM inh: blocks M. tuberculosis UGM enzyme. P9WIQ1. purified UGM, fluorescence polarization probe displacement. inhibition, % at 10 µM. 0.06% of 320,000 active. AID 504406; in the data active = inhibition above about 10%, passing the limit was not always enough; inconclusive = no clear call, values can overlap the other calls
PrP 5UTR inh: suppresses PrP 5' UTR mRNA reporter expression; cell-based PrP 5' UTR mRNA reporter, plate reader; inhibition, % (concentration not given with the values); 0.35% of 340,000 active; in the data active = inhibition above about 52%; also: 0 = median of the neutral control wells
Rv3671c protease: inhibitors of M. tuberculosis serine protease Rv3671c | P9WHR9 | inhibition, % at 5.96 µM | 0.048% of 320,000 active;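 also: extracellular domain of Rv3671c used as enzyme; 0% = enzyme with DMSO and 100% = no enzyme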
Target sequence (P9WHR9 whole entry, looked up, the tested form may be a part): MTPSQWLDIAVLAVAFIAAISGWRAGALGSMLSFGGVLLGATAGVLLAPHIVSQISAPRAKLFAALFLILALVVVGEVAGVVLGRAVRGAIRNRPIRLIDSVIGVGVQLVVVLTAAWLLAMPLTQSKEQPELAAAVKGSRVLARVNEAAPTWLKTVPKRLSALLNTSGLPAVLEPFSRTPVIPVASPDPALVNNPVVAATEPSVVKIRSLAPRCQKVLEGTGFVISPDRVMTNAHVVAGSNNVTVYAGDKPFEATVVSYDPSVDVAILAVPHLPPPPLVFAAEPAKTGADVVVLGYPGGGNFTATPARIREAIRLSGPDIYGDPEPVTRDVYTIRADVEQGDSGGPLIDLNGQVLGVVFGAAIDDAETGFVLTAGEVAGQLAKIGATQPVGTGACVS
Rv3671c cf: confirmation of M. tuberculosis Rv3671c protease inhibitors; shares compounds with Rv3671c protease; inhibition, % at 5.96 µM; AID 2761; 40% of 140 active
DNA intercalat: DNA intercalation detected by acridine orange polarization counter-screen | 60% of 35 active | shares compounds with Mtb UGM inh | acridine orange-DNA binding, fluorescence polarization | AC50, µM | AID 463198;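 active = fitted AC50 no greater than ten times the top concentration tested, cut at about 17 µM in these data; inconclusive = flat fit with 30 to 70% signal change, or an unreliable fit; inactive = AC50 beyond ten times the top concentration tested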
Starred values were filed as active, the others as inactive; u = inconclusive; x = no result given; + = active, no number. Rule as the data show it, unless noted: active = inhibition above about 38%; inactive = the rest.

SMILES	PrPC surface inh	FadD28 binding	SSB-PriA inh	Mtb UGM inh	PrP 5UTR inh	Rv3671c protease	Rv3671c cf	others
Cc1ccc2nc(-c3ccccc3C)oc(=O)c2c1	4	-1	-14	0	-20	62*	75*
O=C(NC1CCCC1)C(c1ccncc1)N(Cc1ccco1)C(=O)c1ccc(-c2ccccc2)[nH]1 (centres undefined)	13	-3	-6	-1	-36	-9	x
CCNc1c2c3c(cccc3n(C)c1=O)C(=O)c1ccccc1-2	x	x	-8	22*	x	60*	53*
Cc1nnc(C2CCCN(C(=O)c3ccco3)C2)s1 (centres undefined)	x	x	16	x	x	x	x
NC(=NOC(=O)CCC1CCCCC1)c1ccccn1	x	x	-16	x	x	x	x
CCCCCCCCCCCCCCCC[n+]1ccc(/C=N/O)cc1	31*	-2	x	-2	3	59*	72*	DNA intercalat=>35
COc1ccc(CCNC(=O)c2cn(-c3ccc(C)cc3)nn2)cc1OC	x	x	-14	x	x	x	x
N#CC(C#N)=C1C=C2C=C(N3CCCCC3)CCC2CC1 (centres undefined)	x	x	-14	-8	x	51*	36
O=C(N/N=C/c1cc(Br)ccc1O)c1ccncc1	9	-8	x	-4	12	41*	9
CC1Cc2ccccc2N1C(=O)CSc1ncccn1 (centres undefined)	-6	-1	-2	4	-24	-5	x	DNA intercalat=>35
CCn1c(CSc2nnc(-c3cccnc3)n2-c2ccccc2C)nc2cc(C(=O)O)ccc21	x	x	x	1	x	49*	64*
CCN(CC)C(=S)SCC(=O)NC12CC3CC(CC(C3)C1)C2	-1	-4	-16	-1	-13	151*	-5
CCCCNc1c2c3c(cccc3n(C)c1=O)C(=O)c1ccccc1-2	x	5	-56	28*	-13	43*	57*
N#Cc1cc2c(nc1SCC(=O)Nc1cc(S(=O)(=O)N3CCCCC3)ccc1Cl)CCCC2=O	x	x	-22	x	x	x	x
CCOC(=O)C1CCCN(C(=O)C2c3ccccc3Oc3ccccc32)C1 (centres undefined)	0	10*	2	23*	-8	60*	10
COc1ccc(N/C=C(\C(C)=O)c2ccc(OC)c(OC)c2)cc1OC	-4	-1	-9	3	-8	89*	-11
CC(C)Cn1c(N)c(C(=O)COC(=O)c2ccc(O)cc2)c(=O)n(C)c1=O	4	-3	-16	-4	-21	60*	-13
COC(=O)c1ccc(NC(=O)Cn2cc(-c3nnc(-c4ccccc4)o3)c3ccccc32)cc1	x	x	-12	x	x	x	x
O=[N+]([O-])c1cc2c(cc1C=Nn1c(-c3ccccc3)n[nH]c1=S)OCO2	x	x	-5	x	x	x	x
CN1CCc2c(sc(NC(=O)CCCSc3ccc(Cl)cc3)c2-c2nc3ccccc3s2)C1	x	x	-12	x	x	x	x
O=C(N/N=C/c1cccnc1)c1cccc(NC(=O)c2cccc(Br)c2)c1	-4	-4	x	-1	-11	61*	-125
O=C(Nc1cccc(-c2ccc(N3CCOCC3)nn2)c1)C(F)(F)F	x	x	5	x	x	x	x
O=C(c1ccc2c(c1)OCO2)N(Cc1ccoc1)Cc1cccs1	x	x	2	x	x	x	x
O=C1CCCC2=C1C(c1ccc(Cl)cc1)C1C(=O)c3ccccc3C1=N2 (centres undefined)	-17	u	48	0	-5	40*	3
CC(=O)[C@H]1[C@H](CCc2ccccc2)NC(=O)N(Cc2ccccc2)[C@@H]1C	-1	-3	-1	1	-52	7	x
SMILES	PrPC surface inh	FadD28 binding	SSB-PriA inh	Mtb UGM inh	PrP 5UTR inh	Rv3671c protease	Rv3671c cf	others
Cn1c(=O)c(NCCc2ccccc2)c2c3c(cccc31)C(=O)c1ccccc1-2	-6	93*	-43	44*	-7	+	+
Cc1ccc(S(=O)(=O)Nc2nccs2)cc1[N+](=O)[O-]	4	0	-3	-2	-14	-9	x
O=C(CN1CCN(CCN2C(=O)c3cccc4cccc(c34)C2=O)CC1)c1ccc(F)cc1	-29	-2	14	2	-6	-3	x
COc1cnc(NS(=O)(=O)c2ccc(N)cc2)nc1	-1	-2	3	-3	-6	85*	-6
CCN(CC)C(=O)C1c2ccccc2Oc2ccccc21	0	-1	2	47*	-1	74*	8
Cc1c(C(=O)N(Cc2ccc(Cl)cc2)C2CCS(=O)(=O)C2)oc2ccccc12 (centres undefined)	-9	-2	7	-1	-5	-4	x
Cc1cc(C)c(-c2cc(NC(=O)COC(=O)c3ccc(NC(=O)CC#N)cc3)n(-c3ccccc3)n2)cc1C	-7	6	6	-1	1	42*	-197
Nc1c(C(=O)Nc2ccc3c(c2)OCCO3)nnn1Cc1ccc(Br)cc1	12	-1	-3	0	-91	6	x
Cc1cccc(N2C(=O)c3cccc4c(N(C)CCO)ccc(c34)C2=O)c1	x	2	-36	3	0	9	x	DNA intercalat=>35
Cc1ccc2nc(-c3cccs3)oc(=O)c2c1	3	-2	-5	-1	11	52*	63*
CS(=O)(=O)N1CCCC(C(=O)Nc2cccc(F)c2)C1 (centres undefined)	-5	0	-6	-1	16	-11	x
Cc1ccc(-c2ccccc2NC(=O)CS(=O)CC(=O)Nc2ccc(C)c(Cl)c2)o1 (centres undefined)	-13	0	5	-5	-17	78*	-7
O=C(CCCN1C(=O)c2cccc3cccc(c23)C1=O)N1CCN(c2ccccc2O)CC1	-31	-1	3	-3	6	2	x
CC(C)C(=O)NNC(=O)c1ccccn1	-3	0	-13	-3	-3	0	x
COc1ccc(CC(=O)Nc2ccc(SC)nn2)cc1	x	x	-15	x	x	x	x
CCCc1cc(=O)oc2cc(C)cc(OC(=O)c3ccco3)c12	3	-2	7	1	-27	66*	84*
Cc1n[nH]c(=O)c2c(NC(=O)CSc3nc4ccccc4c(=O)n3CCCOC(C)C)oc(C)c12	-5	-3	-4	0	-8	92*	-2
Cn1c(=O)c(NCCO)c2c3c(cccc31)C(=O)c1ccccc1-2	-28	7	1	98*	-7	122*	132*
Cc1cc(C)cc(NS(=O)(=O)c2ccc3c(c2)C(C)(C)C(=O)N3C)c1	9	-1	3	1	-12	3	x	DNA intercalat=>35
Cc1nn(-c2ccc(Br)cc2)c(=O)c2ccccc12	-15	-3	-13	3	-87	71*	-5
Cc1ccccc1-n1c(SCC(=O)c2cc(C)n(C)c2C)nnc1-c1cccnc1	x	-4	11	2	-6	-1	x
N#CCC(=O)Nc1ccc(C(=O)OCC(=O)Nc2ccccc2Sc2ccccc2)cc1	-3	-7	5	-1	-12	81*	-78
CC(O)(CNC(=O)CSC1CCCC1)c1cccs1 (centres undefined)	x	x	-2	x	x	x	x
O=C(/C=C/c1ccc(-c2cccc([N+](=O)[O-])c2)o1)N1CCOCC1	-25	0	-9	2	x	-20	x

Compound activity as filed in PubChem.
